# An excerpt weighted towards active compounds, which were near 3% of everything screened.
# L929 necroptosis: inhibitors of zVAD-triggered necroptosis, primary screen, L929 cells | 0.38% of 220,000 active | viability rescue, % at 10 µM | L929 zVAD necroptosis rescue, ATP luminescence, 24 h; with zVAD 60 µM | AID 1377, 2008;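 active = activation, scaled between plate controls, above about 75%, limit read from the data; inactive = activation under that limit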
# Calpain2 inh: inhibitors of pig calpain II, primary screen, biochemical, fluorogenic peptide substrate, 1536-well; inhibition, % at 16 µM; 0.37% of 220,000 active; AID 1236, 2008; purified calpain II, 30 min;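 active = inhibition above about 50%, limit read from the data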
# 14-3-3 Bad PPI: inhibitors of 14-3-3 zeta/Bad binding, primary screen, biochemical, TR-FRET, bovine 14-3-3 zeta; 14-3-3 protein zeta/delta (Bos taurus), P63103; TR-FRET 14-3-3zeta/Dy647-pBad peptide displacement, 1 h; inhibition, % at 21.7 µM; 0.71% of 220,000 active;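 active = inhibition above about 70%, limit read from the data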
# TNF necrop inh: inhibitors of TNF-alpha triggered necroptosis, primary screen, cell-based, Jurkat FADD-/-, single concentration | Jurkat FADD-/- TNF necroptosis rescue, ATP luminescence, 24 h; 0 = TNF only, 100 = no-TNF cells | activation (protection from cell death), % at 10 µM | 0.068% of 220,000 active;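 active = activation, meaning protection from cell death, of at least 50% relative to plate controls; inactive = activation below 50%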;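 note: necroptosis triggered by 40 ng/mL TNF-alpha added together with compound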
# ROMK primary: ROMK potassium channel modulators, primary screen, cell-based, thallium flux, MLSMR library; ATP-sensitive inward rectifier potassium channel 1 (Homo sapiens), P48048; Tet-inducible ROMK, thallium flux fluorescence; actives lie on both sides; B-score at 10 µM; 2% of 130,000 active; AID 1918, 2009;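 active = signal ratio slope over the read window, or its plate-corrected B-score, at least 3 SD from the plate mean, either direction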;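 note: B-score of the F/F0 ratio slope over 7 to 12 s after thallium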
# Target sequence (P48048 whole entry, looked up): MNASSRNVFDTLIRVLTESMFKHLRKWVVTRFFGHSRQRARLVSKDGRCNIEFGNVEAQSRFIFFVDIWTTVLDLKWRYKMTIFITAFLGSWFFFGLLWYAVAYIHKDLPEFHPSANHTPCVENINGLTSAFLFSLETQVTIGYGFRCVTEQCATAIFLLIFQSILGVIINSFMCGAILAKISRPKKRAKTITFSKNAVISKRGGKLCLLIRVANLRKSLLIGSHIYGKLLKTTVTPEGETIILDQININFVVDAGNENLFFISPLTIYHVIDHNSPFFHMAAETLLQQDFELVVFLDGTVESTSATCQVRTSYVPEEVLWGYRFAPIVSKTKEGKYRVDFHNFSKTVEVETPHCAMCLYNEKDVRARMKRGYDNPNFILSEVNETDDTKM
# Efa HMGR inh: inhibitors of E. faecalis class II HMGR, primary screen, biochemical, Enterococcus faecalis; purified E. faecalis HMGR, NADPH absorbance 340 nm kinetic; inhibition, % at 10 µM; 0.41% of 190,000 active; AID 1066, 2008;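 active = inhibition above a set limit, the median over all tested compounds plus 3 SD, cut at about 9.5% in these data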;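 note: enzyme runs in reverse so mevalonate oxidation gives rising NADPH absorbance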
# Numbers stand for hits; i = inactive; nt = no result given; [ ] = another dose, or the depositor's remark.
SMILES,L929 necroptosis,Calpain2 inh,14-3-3 Bad PPI,TNF necrop inh,ROMK primary,Efa HMGR inh
CCCCCCNC(=O)C(=O)NCCc1ccc(Cl)cc1,i,i,i,i,i,47
Cc1ccc(NC(=O)c2ccccc2NS(=O)(=O)c2ccc(Cl)s2)cc1S(=O)(=O)N1CCOCC1,i,i,i,i,-3.14,i
O=C(c1cccnc1)N1CCN(Cc2cccc(F)c2)CC1,i,i,75,i,i,i
O=S(=O)(C/C(=C/CO)S(=O)(=O)c1ccccc1)c1ccccc1,i,i,i,i,-8.2,i
C=CCN1C(=O)/C(=C2/Sc3ccccc3N2CCCS(=O)(=O)O)SC1=S,i,i,72.1,i,nt,i
COc1cc(CNc2ccc(O)cc2)cc(Br)c1OCc1ccccc1F,i,i,i,i,nt,i
CC(C)(C)c1ccc(/C([O-])=C(/C(=S)NCc2ccco2)[n+]2ccccc2)cc1,i,i,i,i,i,i
Cn1ccc(-c2ccccc2)n1,i,i,i,i,i,i
CCc1nn(C(C)C(=O)NC(C)CCc2ccco2)c(=O)c2cc3occc3n12 (centres undefined),i,i,i,i,nt,i
Cc1cccc(S(=O)(=O)c2c(N)n(Cc3ccco3)c3nc4ccccc4nc23)c1,i,i,i,i,-2.9,i
COc1cccc(CNCCSc2nnnn2C)c1OC,i,i,i,i,i,i
O=C1c2ccccc2C(=O)N1CCN1CCCCC1,i,i,i,i,nt,18.9
COC(=O)C(C)n1cnc2c(nnn2-c2ccc(OC)cc2)c1=O (centres undefined),i,i,i,i,i,14
Cc1cc(NC(=O)CCN2C(=O)C3C4C=CC(C4)C3C2=O)ccc1Br (centres undefined),i,i,i,i,i,i
Clc1ccc(SCCn2cncn2)cc1,i,i,73,i,i,i
Cc1ccc(NC(=O)COC(=O)CNC(=O)c2ccc3ccccc3c2)c([N+](=O)[O-])c1,i,i,i,i,i,i
COC(=O)c1sc(S(=O)(=O)N2CCN(CCO)CC2)c(C(=O)OC)c1C,i,i,i,i,i,i
COc1ccc(CC2(C)OC(c3ccccc3)=NN2C(C)=O)cc1 (centres undefined),i,i,i,i,i,i
O=C(NCc1cccnc1)c1ccc2c(=O)n(CCCN3CCCC3=O)c(=S)[nH]c2c1,i,84.2,i,i,nt,i
Cc1ccc2c(c1)CCCN2C(=O)c1ccoc1C,i,i,i,i,nt,i
CCOc1cc(CN2CCSCC2)ccc1O,i,i,74,i,nt,i
Cc1ccc(C(=O)Nc2ncc(C)s2)o1,i,i,i,i,nt,i
COc1ccc2sc(N3C(=O)CC(Cc4cccc(C)c4)C3=O)nc2c1 (centres undefined),i,i,88.1,i,i,i
Cc1cc(NC(=O)CSc2nc(-c3ccccc3)nc3c2c(=O)n(C)c(=O)n3C)no1,i,i,i,i,nt,i
COc1cc(CC(=O)Nc2nc(C)cs2)cc(OC)c1OC,i,i,i,i,i,i
NCC/C=C1/c2ccccc2CSc2ccccc21,i,i,i,i,-5.2,i
O=C(CCC1CCCN(C(=O)CCCc2ccccc2)C1)N1CCN(c2ccccn2)CC1 (centres undefined),i,i,i,i,nt,nt
CCc1ccc(OCC(=O)c2c(O)c3ccccc3oc2=O)cc1,i,i,i,i,i,i
C/C(=N\Nc1nc(N2CCCCCC2)nc(N2CCCCCC2)n1)c1ccccc1,i,i,i,i,nt,i
CCOC(=O)CNC(=O)CN1C(=O)CC(c2ccccc2)S(=O)(=O)c2ccccc21 (centres undefined),i,i,i,i,i,11

# Compound activity from PubChem.
